H9c2 protect: myocardial damage modulation in H9c2 cells; protection from H2O2 cell death, % at 20 µM; 0.63% of 360,000 active; AID 588492; H9c2 cardiomyocytes, H2O2 injury protection, ATPLite, 2 h;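 active means compounds giving at least 50% protection of heart cells from peroxide-induced death in the single-dose screen, raw or plate-pattern-corrected value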;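 further: 0% = DMSO wells with peroxide and 100% = DMSO wells without peroxide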
PLC-beta3 inh: PLC-beta3 (human) inhibition, primary screen | 0.18% of 370,000 active | Purified PLC-beta3, fluorogenic substrate, fluorescence | inhibition, % at 12.2 µM | AID 720704; in the data active means inhibition above about 11%;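 further: 0% = median of compound wells on plate and 100% = full blocker control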
PLCg1 inh: blocks human PLC-gamma1 enzyme activity; purified PLC-gamma1, fluorogenic substrate, fluorescence; inhibition, % at 12.2 µM; 0.84% of 370,000 active; in the data active means inhibition above about 9.5%
FAS TE block: blocks the thioesterase domain of human fatty acid synthase | inhibition, % at 15 µM | P49327 | AID 602261 | recombinant FAS-TE, OMFH fluorogenic substrate, fluorescence endpoint | 0.67% of 360,000 active;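 active means compounds whose normalised, plate-corrected inhibition of enzyme fluorescence in the single-dose primary screen is 50% or more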;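 further: 0% = DMSO with enzyme and 100% = substrate without enzyme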
FAS-TE conf: confirmation of human fatty acid synthase thioesterase inhibitors; 45% of 2,300 active; shares compounds with FAS TE block; recombinant FAS-TE, OMFH fluorogenic substrate, fluorescence; AID 624325; inhibition, % at 15 µM;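 active means compounds inhibiting the enzyme by at least 50% at 15 µM in any one of the replicates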;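 further: 0% = enzyme with DMSO only and 100% = wells lacking enzyme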
An asterisk follows results filed as active; nt = no result given. Only some compounds are listed: those with a hit (about 2.2% of all), similar ones and a draw of the others.

SMILES	H9c2 protect	PLC-beta3 inh	PLCg1 inh	FAS TE block	FAS-TE conf
CC(COc1cc(F)cc(C#N)c1)CN1CCC(C(O)(c2ccccc2)c2ccccc2)CC1 (stereo unspecified)	nt	1	1	nt	nt
N#Cc1ccc(CSc2ccc(S(=O)(=O)N3CCCC3)cn2)cc1	-9	-4	2	64*	64*
O=C(CNC(=O)c1[nH]cnc1C(=O)N[C@@H](Cc1ccccc1)C(=O)OCc1ccccc1)OCc1ccccc1	10	1	5	26	nt
CN(CC(=O)Nc1ccc(F)cc1)C(=O)Cn1cnc2ccc(Cl)cc2c1=O	8	-5	-2	5	nt
CCn1cc(C(=O)NCc2ccco2)c(=O)c2cc(S(=O)(=O)N3CC(C)CC(C)C3)ccc21 (stereo unspecified)	-2	2	4	78*	87*
CCOC(=O)CN1C(=O)S/C(=C\c2ccc(-c3ccc(C(=O)O)c(Cl)c3)o2)C1=O	2	-19	-10	4	nt
CCCCC(O)(CCCC)C(=O)NN(C(=O)OCC)c1ccccc1	10	0	-1	-4	nt
Cc1[nH]c2ccccc2c1CC(=O)Nc1ccc(N(C)c2cccnc2)c(-c2cccc(Cl)c2)c1	nt	-28	-18	nt	nt
O=[N+]([O-])c1c(NCCCO)cc(Sc2ccc(Cl)cc2)c2nonc12	-4	-14	-11	61*	49*
COc1ccc(-n2c(SCc3ccc([N+](=O)[O-])cc3)nnc2-c2ccc(C)cc2)cc1	-2	-1	2	58*	42
COc1ccc(CN2CCC(CNC(=O)NC3CCCC3)CC2)cc1	nt	0	3	nt	nt
NNC(=O)c1oc2nc(-c3ccco3)cc(-c3ccco3)c2c1N	33	-205	-166	-9	nt
C=CCn1c(O)c(N=NC(=S)Nc2ccccc2F)c2cc(S(=O)(=O)N3CCOCC3)ccc21	16	-5	4	59*	16
Cc1cc(C)c(-c2csc(NC(=O)c3cc([N+](=O)[O-])ccc3N3CCOCC3)n2)c(C)c1	-1	-2	-1	65*	33
O=C(Nc1ccccc1)c1cc(C2CCCCN2S(=O)(=O)c2ccc(F)cc2F)on1 (stereo unspecified)	-1	5	3	22	nt
CCN1C(=O)[C@H]2[C@@H](c3ccc(C)cc3)N3C(=O)N(c4ccc(C)cc4)C(=O)[C@@]3(Cc3ccccc3)[C@H]2C1=O	-2	-1	-14	13	nt
O=C(Nc1cccc(C(=O)O)c1)/C(=C/c1ccc([N+](=O)[O-])cc1)NC(=O)c1ccccc1	-2	-3	2	23	nt
COc1cc2cc(CN(Cc3cccs3)C(=S)Nc3ccc(C)cc3)c(=O)[nH]c2cc1OC	11	-15	-10	76*	24
O=C(C1CCCN1S(=O)(=O)c1ccc(Cl)s1)N1CCN(c2ccccc2)CC1 (stereo unspecified)	nt	-1	1	nt	nt
CCOC(=O)CCSc1nc2c(c(C(F)(F)F)c1C#N)CCC2	-10	-27	-12	71*	65*
CC(=O)Nc1ccc(S(=O)(=O)N2CCC(NC(=O)C(Cc3cccc(F)c3)NC(C)=O)CC2)cc1 (stereo unspecified)	-6	-3	1	-4	nt
O=C(C[C@@H]1C[C@H]2c3cc(NC(=O)NC4CCCCC4)ccc3O[C@H]2[C@H](CO)O1)NC1CCCCC1	-16	1	-3	-8	nt
O=C(Nc1nnc([C@@H]2C[C@H](O)[C@@H](CO)O2)s1)NC(c1ccccc1)c1ccccc1	-6	-2	2	-4	nt
O=[N+]([O-])c1cc(-c2nnc(Nc3ccccc3)c3ccccc23)ccc1N1CCOCC1	12	0	5	63*	15
COc1ccc([N+](=O)[O-])cc1NC(=O)N(C)Cc1ccco1	-4	-4	3	51*	42*
CN(C(=O)c1ccc(NC(=O)Cc2ccc(NC(=O)C3CCCN(S(=O)(=O)c4cccc([N+](=O)[O-])c4)C3)cc2)cc1)C1CCCC1 (stereo unspecified)	-6	4	5	66*	-3
Cc1ccc(C)c(S(=O)(=O)Nc2ccc(O)cc2)c1	-3	0	1	-6	nt
CC(OC(=O)c1ccc(=O)n(Cc2ccccc2)n1)C(=O)Nc1cccc(Cl)c1 (stereo unspecified)	1	-2	1	10	nt

Bioassay records as filed in PubChem BioAssay.
